PubChem BioAssay AID485317 (Broad Institute, 2010)
In all, about 290,000 compounds went through this assay and about 11,000 (3.8%) were called active.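 The calls were made as follows: active = mean replicate inhibition above about 79%, with every replicate also reaching it (limit read from the data); inconclusive = only one of the two criteria met; inactive = mean below limit and not every replicate reaching it.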 Only a selection was taken, and actives are over-represented in it overall.

These compounds were tested against FAD-linked sulfhydryl oxidase ALR (Homo sapiens) (UniProt P55789) (assay: ALR-catalysed DTT oxidation blockers – biochemical, H2O2 detection, HRP-luminol luminescence, single point, primary screen (AID 485317)). Conditions: purified ALR, active compounds read high, concentration not given here.
Chain of FAD-linked sulfhydryl oxidase ALR (Homo sapiens) (P55789 whole entry, looked up): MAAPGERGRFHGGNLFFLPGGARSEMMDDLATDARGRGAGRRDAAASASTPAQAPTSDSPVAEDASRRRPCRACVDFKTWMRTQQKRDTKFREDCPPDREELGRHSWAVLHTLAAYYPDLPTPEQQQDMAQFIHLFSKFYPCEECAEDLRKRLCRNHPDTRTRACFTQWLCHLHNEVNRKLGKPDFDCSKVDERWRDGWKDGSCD
With C/C(=N/O)c1ccc2ccc3ccccc3c2c1 the inhibition was 99.1% (active). In the case of O=[N+]([O-])c1cnc2ccc3ccccc3c2c1, the inhibition is reported as -42.1% (inactive). With c1ccc(CCN2CCC3(CC2)OCCO3)cc1 the inhibition was 0.745% (inactive). COC(=O)C1=C(c2c(C)noc2C)C[C@@H]2CC[C@H]1N2C(=O)NCc1ccc2c(c1)OCO2 was tested, and the inhibition was -6.31% (inactive). With COC(=O)C1=C(c2ccc(Cl)c(C(F)(F)F)c2)C[C@@H]2CC[C@H]1N2C(=O)NC(C)C the inhibition was 0.07% (inactive). In the case of COc1ccc(-c2nc(CS(=O)CC(=O)N3CCC4(CC3)OCCO4)c(C)o2)cc1 (stereo not given), the inhibition is reported as 98.9% (active). With COc1ccc(N2C(=O)/C(=C/c3ccco3)C(=O)NC2=S)cc1 the inhibition was 97.9% (active). Cc1ccccc1NC(=O)COC(=O)c1cc(C)n(C2CC2)c1C was tested, and the inhibition was 5.99% (inactive). With Cc1ccnc(-n2c(C)cc(/C=C3\C(=O)NC(=S)N(C)C3=O)c2C)c1 the inhibition was 97.1% (active). With COC(=O)C1=C(c2cccc(OCc3ccccc3)c2)C[C@@H]2CC[C@H]1N2C(=O)NNCc1ccccc1 the inhibition was -3.1% (inactive). With Cc1cc(/C=C2/C(=O)NC(=O)N(Cc3ccco3)C2=O)c(C)n1-c1ccc(C(=O)O)cc1 the inhibition was 97.6% (active). C=CC12CN(C)[C@@H]3C4CO[C@H](C[C@H]41)[C@]1(C(=O)Nc4ccccc41)[C@@H]32 (stereo not given in full) was tested, and the inhibition was -7.63% (inactive). COC(=O)C1=C(c2ccc(F)cc2OCc2ccccc2)C[C@@H]2CC[C@H]1N2C(=O)NCc1ccc(C(C)(C)C)cc1 was tested, and the inhibition was -8.86% (inactive). With CNCC(O)c1cc(F)c(OCc2ccccc2)c(OCc2ccccc2)c1F (stereo not given) the inhibition was -16.5% (inactive). For Cc1ccc(-c2cc(C(=O)N3CCC4(CC3)OCCO4)no2)cc1, the inhibition was 7.33% (inactive). Cc1c(C(=O)O)cccc1-n1c(C)cc(/C=C2\C(=O)NC(=O)N(c3ccc4c(c3)OCO4)C2=O)c1C was tested, and the inhibition was 12.1% (inactive). In the case of CC(Cc1ccccc1)NCCC(c1ccccc1)c1ccccc1 (stereo not given), the inhibition is reported as -11.9% (inactive). COc1ccc(CNCCc2c[nH]c3ccccc23)cc1OC was tested, and the inhibition was 4.28% (inactive). COC(=O)C1=C(c2cccc(OCc3ccccc3)c2)C[C@@H]2CC[C@H]1N2C(=O)NCc1ccc(Br)cc1 was tested, and the inhibition was -3.06% (inactive). For Cc1cc(C=C2C(=O)NC(=O)NC2=O)c(C)n1-c1ccncc1, the inhibition was 20.8% (inactive). With Fc1ccc(N2CCN(Cc3ccc4c(c3)OCO4)CC2)cc1 the inhibition was 76.3% (active). With COC(=O)C1=C(c2ccc(F)cc2OCc2ccccc2)C[C@@H]2CC[C@H]1N2C(=O)NCc1ccc(Cl)cc1 the inhibition was 0.0344% (inactive). In the case of COc1ccc(NC(=O)N2CCC3(CC2)OCCO3)c(OC)c1, the inhibition is reported as -26.4% (inactive). With Cc1cccc2c(CCN)c[nH]c12 the inhibition was -8.02% (inactive). For C[C@]12CC[C@H](O)CC1=C([N+](=O)[O-])CC1C2CC[C@@]2(C)C1CC[C@@H]2O (stereo not given in full), the inhibition was 1.78% (inactive). In the case of COC(=O)C1=C(c2cc3ccccc3s2)C[C@@H]2CC[C@H]1N2C(=O)NC(C)C, the inhibition is reported as 16.9% (inactive). For c1cncc(CNCCc2c[nH]c3ccccc23)c1, the inhibition was 10% (inactive). In the case of O=c1[nH]c(O)c(C=Nc2cc(F)cc(F)c2)c(=O)[nH]1, the inhibition is reported as -1.04% (inactive). COc1cccc(N2C(=O)NC(=O)/C(=C\c3cn(C)c4ccccc34)C2=O)c1 was tested, and the inhibition was -2.44% (inactive). For CN(C)c1nc(N(C)C)nc(N(C#N)CCCl)n1, the inhibition was 96.2% (active). In the case of O=C(Cc1ccccc1[N+](=O)[O-])N1CCN(Cc2ccc3c(c2)OCO3)CC1, the inhibition is reported as -25.4% (inactive). With COc1ccc2c(c1)[C@]13CCCCC1C(C2)N(C)CC3 (stereo not given in full) the inhibition was -0.421% (inactive). In the case of Oc1cc2c(cc1CN1CCN(c3ccccc3)CC1)OCO2, the inhibition is reported as 60.4% (inactive). In the case of COC(=O)C1=C(c2ccccc2OCc2ccccc2)C[C@@H]2CC[C@H]1N2C(=O)NCc1ccc(OC)cc1, the inhibition is reported as -2.59% (inactive). In the case of CC(=O)NC(=O)NC(C)Cc1ccccc1 (stereo not given), the inhibition is reported as 99.2% (active). With Cc1ccc(-n2c(C)cc(/C=C3\C(=O)NC(=O)N(C)C3=O)c2C)cc1C the inhibition was -26% (inactive). For C[C@]12CCC3C(CC[C@H]4C[C@@H](O)CC[C@]34C)C1C[C@@H](O)[C@H]2O (stereo not given in full), the inhibition was 2.15% (inactive). COC(=O)C1=C(c2cc3ccccc3s2)C[C@@H]2CC[C@H]1N2C(=O)NCc1cccc2ccccc12 was tested, and the inhibition was -1.91% (inactive). In the case of COC(=O)C1=C(c2ccc(F)cc2F)C[C@@H]2CC[C@H]1N2C(=O)NC1CC1, the inhibition is reported as -1.47% (inactive). CN1CCN(/N=C/c2c[nH]c3ccccc23)CC1 was tested, and the inhibition was 79.3% (active). O=C(CCC(=O)N1C[C@H]2C[C@@H](C1)c1cccc(=O)n1C2)NCc1ccccc1C(F)(F)F was tested, and the inhibition was -3.58% (inactive). With COC(=O)C1=C(c2ccc(F)cc2OCc2ccccc2)C[C@@H]2CC[C@H]1N2C(=O)NCc1ccc(OC)c(OC)c1 the inhibition was -0.52% (inactive). In the case of CCN1CCN(c2nc3c(c(=O)[nH]2)CCC3)CC1, the inhibition is reported as 2.56% (inactive). C[C@]12CCC3C(CC[C@H]4C[C@@H](O)CC[C@]34C)C1CC[C@@H]2O (stereo not given in full) was tested, and the inhibition was -1.96% (inactive). For COC(=O)C1=C(c2cc3ccccc3o2)C[C@@H]2CC[C@H]1N2C(=O)NC1CCCCC1, the inhibition was 0.528% (inactive). In the case of C/C(CCc1c[nH]c2ccccc12)=N\O, the inhibition is reported as 98.1% (active). For O=C(O)CCn1cc(C=C2C(=O)NC(=S)NC2=O)c(-c2cccc(Br)c2)n1, the inhibition was 99.4% (active). For COC(=O)C1=C(c2ccccc2)C[C@@H]2CC[C@H]1N2C(=O)N1CCCCC1, the inhibition was -3.97% (inactive). In the case of O=c1c2ccccc2nc(/C=C/c2ccco2)n1-c1ccccc1O, the inhibition is reported as 47.2% (inactive). With NCCc1c[nH]c2ccc(O)cc12 the inhibition was 95.8% (active). In the case of COC(=O)C1=C(c2ccc(C(C)=O)cc2)C[C@@H]2CC[C@H]1N2C(=O)NCCNC(C)=O, the inhibition is reported as 4.07% (inactive). In the case of COC(=O)C1=C(c2ccc(F)cc2OCc2ccccc2)C[C@@H]2CC[C@H]1N2C(=O)NCc1ccc2[nH]ccc2c1, the inhibition is reported as 5.75% (inactive). For CN1CCc2cc3c(cc2[C@H]1[C@@H]1OC(=O)c2c1ccc1c2OCO1)OCO3, the inhibition was -8.76% (inactive). COC(=O)C1=C(c2ccc(-c3ccccc3)c(F)c2)C[C@@H]2CC[C@H]1N2C(=O)NCc1ccc(F)cc1 was tested, and the inhibition was -0.106% (inactive). In the case of CCC(=O)c1ccc(OCC(=O)N2CCN(CC(=O)Nc3ccc(C)cc3)CC2)cc1, the inhibition is reported as -2.33% (inactive). O=C1NC(=O)N(Cc2ccco2)C(=O)/C1=C\c1ccc(-c2ccc(F)cc2)o1 was tested, and the inhibition was 13.9% (inactive). For CC(=O)c1ccc(OC(NC(=O)Cc2ccccc2)C(Cl)(Cl)Cl)cc1 (stereo not given), the inhibition was 5.09% (inactive). COc1ccc(CN2C(=O)NC(=O)/C(=C\c3ccc(OC)c(OC)c3OC)C2=O)cc1 was tested, and the inhibition was 20% (inactive). For COC(=O)C1=C(c2ccc(Cl)c(C(F)(F)F)c2)C[C@@H]2CC[C@H]1N2C(=O)NC1CC1, the inhibition was -18.1% (inactive). In the case of COC(=O)C1=C(c2ccc3ccccc3c2)C[C@@H]2CC[C@H]1N2C(=O)NCCO, the inhibition is reported as -28.8% (inactive).
